# Compound activity: PubChem, National Center for Advancing Translational Sciences (NCATS)
# CtBP-E1A blk: qHTS Assay for Inhibitors of the CtBP/E1A Interaction; CtBP / adenovirus E1A interaction (AlphaScreen); AlphaScreen GST-E1A/His-CtBP binding, 1536-well; hits give low values; activity change, % (test concentration not listed); actives 0.49% (n = 340,000); AID 651724, 2012; in the data active means activity change below about -65%; inconclusive means mostly about -30% to -63%
#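 Protein mix (5X: 125 nM each GST-E1A, His-CtBP) was incubated with pinned compound 2 h at 37 deg C in dark, in 50 mM Tris pH 8.0 buffer with 300 mM NaCl. Glutathione donor and nickel acceptor beads followed; AlphaScreen signal read after 1 h.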
# DT40 TDP1 CPT: qHTS for Inhibitors of human tyrosyl-DNA phosphodiesterase 1 (TDP1): qHTS in cells in presence of CPT; chicken DT40 Tdp1-/-;hTDP1 cells + 20 nM CPT, ATP luminescence, 48 h; Potency, µM (highest dose often 46.2 µM), without a hit: top-dose activity change, negative = growth inhibition, most hits filed as inhibitors; actives 12% (n = 420,000); further: potency means the concentration at half of the fitted maximal effect; nearly all actives have a fitted effect of over 55% in size
#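 Chicken DT40 Tdp1-/- cells complemented with human TDP1, 400 cells/well, exposed to compounds plus 20 nM camptothecin for at least 48 h at 37 C; viability read as ATP content by CellTiter-Glo luminescence.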
# TDP1 cell noCPT: qHTS for Inhibitors of human tyrosyl-DNA phosphodiesterase 1 (TDP1): qHTS in cells in absence of CPT. actives 15% (n = 420,000). Potency, µM (series often up to 46.2 µM), without a hit: top-dose activity change, negative = growth inhibition, actives largely listed as inhibitors. DT40 Tdp1-/- hTDP1 cells, no CPT, ATP luminescence, 48 h; further: potency means the concentration at half of the fitted maximal effect; nearly all actives have a fitted effect of over 55% in size
#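 Camptothecin absent (DMSO only). Human TDP1-complemented DT40 knockout cells, 400 cells/well, 37 °C for minimum 48 hr; ATP measured via CellTiter-Glo, 30 min dark incubation, luminescence.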
# TDP1 block: qHTS Assay for Inhibitors of Tyrosyl-DNA Phosphodiesterase (TDP1) | Tyrosyl-DNA phosphodiesterase 1 (Homo sapiens), Q9NUW8 | recombinant TDP1, AlphaScreen DNA substrate cleavage | actives 0.28% (n = 350,000) | AID 485290, 2010 | Potency, µM (highest dose often 130 µM), for inactives: top-dose activity change, negative = inhibition, actives largely listed as inhibitors; further: potency means the concentration at half of the fitted maximal effect; nearly all actives have a fitted effect of over 40% in size
#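 Tdp1 1 nM final; 15 min RT w/ cpd; substrate 15 nM, 5 min; beads 10 ug/ml, 10 min; AlphaScreen read. Neg ctrl: no enzyme.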
# IL1B secr inh: qHTS for Inhibitors of Inflammasome Signaling: IL-1-beta AlphaLISA Primary Screen. THP-1 LPS/ATP IL-1B secretion, AlphaLISA, 16 h; hits give low values. activity change, % at 57.5 µM. actives 4.7% (n = 360,000). AID 743279, 2014; in the data active means activity change below about -50%; inconclusive means mostly about -30% to -49%
#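 THP-1 cells pretreated 1 hr with compounds (up to 57.5 uM final), then stimulated with LPS (250 ng/mL final) plus ATP (1.25 mM final); secreted IL-1B measured by AlphaLISA after 16 hr, decreased signal indicating inhibition.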
# Six1-Eya2 inh: qHTS Assay for Inhibitors of the Six1/Eya2 Interaction. actives 0.56% (n = 360,000). activity change, % (no concentration beside the values). AID 651725, 2012. AlphaScreen GST-Six1/His-Eya2 binding, biochemical; hits give low values; in the data active means activity change below about -65%; inconclusive means mostly about -30% to -63%
# Target sequence (O00167 whole entry, looked up): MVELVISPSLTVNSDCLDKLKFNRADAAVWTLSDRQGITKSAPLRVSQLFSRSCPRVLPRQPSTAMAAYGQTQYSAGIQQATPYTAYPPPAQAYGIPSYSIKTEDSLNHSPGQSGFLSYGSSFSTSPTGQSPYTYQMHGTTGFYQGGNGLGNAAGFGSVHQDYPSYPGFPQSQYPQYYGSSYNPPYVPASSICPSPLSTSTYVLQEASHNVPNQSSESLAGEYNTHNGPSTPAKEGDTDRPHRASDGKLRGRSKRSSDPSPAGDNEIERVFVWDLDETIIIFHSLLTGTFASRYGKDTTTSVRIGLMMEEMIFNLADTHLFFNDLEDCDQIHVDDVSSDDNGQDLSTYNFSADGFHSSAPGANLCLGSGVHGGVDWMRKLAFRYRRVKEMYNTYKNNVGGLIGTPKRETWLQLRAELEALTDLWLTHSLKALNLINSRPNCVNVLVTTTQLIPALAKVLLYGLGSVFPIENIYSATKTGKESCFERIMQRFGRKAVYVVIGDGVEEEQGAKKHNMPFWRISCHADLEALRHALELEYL
# Target sequence (Q15475 whole entry, looked up): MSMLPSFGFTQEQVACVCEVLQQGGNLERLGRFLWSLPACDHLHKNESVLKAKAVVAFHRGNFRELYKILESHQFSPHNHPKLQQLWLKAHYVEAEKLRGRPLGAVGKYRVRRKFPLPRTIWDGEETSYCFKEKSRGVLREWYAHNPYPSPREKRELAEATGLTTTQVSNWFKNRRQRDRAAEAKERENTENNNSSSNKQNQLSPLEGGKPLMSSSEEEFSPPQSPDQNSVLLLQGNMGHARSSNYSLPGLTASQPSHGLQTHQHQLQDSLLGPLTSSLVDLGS
#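 Six1/Eya2 binding was read as AlphaScreen signal after compounds were pinned into GST-Six1 plus His-tagged Eya2 (5X stock 250/500 nM) in pH 8.0 Tris/NaCl/TCEP buffer, beads added, then incubated 1 h, 37 C, dark.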
# * marks the source's active call; other numbers are inactive results; ? = inconclusive; nt = no result given; [ ] = dose if it differs, or a comment. This is a sample that favours compounds with a hit; in the whole collection about 18% have one here. Unless noted, the call rests on the fitted dose curve; in most records, active means well fitted curve in the direction sought with a large enough effect; inconclusive means small, poorly fitted or top-dose-only effect, or another doubt; inactive means no such curve, though single readings can be large; an effect the other way counts as inactive or inconclusive. On the % scale 0 is the no-effect control and ±100 the full control effect.
SMILES,CtBP-E1A blk,DT40 TDP1 CPT,TDP1 cell noCPT,TDP1 block,IL1B secr inh,Six1-Eya2 inh
O=C(Nc1ccccc1Cl)C1(c2ccccc2)CC1(Cl)Cl (stereo not drawn),6,-18%,12µM*,3%,7,12
Cc1ccn2c(NC(=O)c3ccco3)c(-c3ccccc3)nc2c1,-6,-9%,-16%,5%,-5,2
Cc1ccc(-n2nc(CO)c(C(=O)NC(C)CCCc3ccccc3)n2)cc1 (stereo not drawn),nt,?,21µM*,0%,nt,nt
Cc1ccc(NC(=O)Nc2ccc(F)cc2)cc1Cl,18,?,23µM*,-3%,?,14
COc1ccc(CN2CCN(Cc3ccc(C(F)(F)F)cc3)CC2)cc1,-15,?,23µM*,nt,?,-8
CN1CCN(c2ccc(NC(=O)c3cccc(OCc4ccccc4)c3)cc2)CC1,-19,23µM*,23µM*,12%,0,-17
C[C@@H]1CN([C@@H](C)CO)C(=O)c2cccc(NC(=O)Nc3ccc4c(c3)OCO4)c2O[C@H]1CN(C)S(=O)(=O)c1cn(C)cn1,-15,?,?,2%,-21,-3
Cc1cccc(NC(=O)C2CCN(S(=O)(=O)c3cccc4nonc34)CC2)c1,-5,-7%,-18%,6%,-8,0
CCOc1ccc(S(=O)(=O)Nc2ccc3c(c2)c(C(C)=O)c(C)n3S(=O)(=O)c2ccc(OCC)cc2)cc1,nt,21µM*,5.2µM*,-5%[12.3 µM],nt,nt
C/C(=N\NC(=S)NCC(C)(C)C)c1cc(F)cc(F)c1O,-22,15µM*,15µM*,9%,-110*,-25
COc1ccc([C@H]2CC(=O)C=C(c3ccc(Cl)c(C(F)(F)F)c3)C2)cc1OC,-7,?,?,4%,-56*,-19
O=c1cnn(Cc2ccc(F)cc2)c2ccccc12,6,?,?,4%[0.0935 µM],30,3
COC(=O)CN1CCC(=O)c2ccccc2S1(=O)=O,nt,nt,nt,4%,nt,nt
O=C(CCN1C(=O)S/C(=C\c2ccc(Cl)cc2)C1=O)Nc1ccc(C(=O)O)cc1,10,-2%,-27%,28µM*,-20,8
CC(=O)[C@@H]1[C@@H](C(=O)c2ccc(F)cc2)[C@]2(C(=O)Nc3ccccc32)[C@H]2C=Cc3cc(F)ccc3N12,-4,?,?,nt,-74*,-1
COc1ccc(S(=O)(=O)Nc2nnc(C)s2)cc1,0,-25%,0%,1%,-2,-1
CC1=C(C(=O)OCC2CCCO2)C(c2ccc(C)o2)C2=C(CC(c3ccc(N(C)C)cc3)CC2=O)N1 (stereo not drawn),nt,nt,nt,8%,nt,nt
CC(C)(C)C(=O)NC(=S)NNC(=O)c1ccc(Cl)cc1Cl,-8,?,5.8µM*,5%,98,1
Cc1c([N+](=O)[O-])ccc(S(=O)(=O)N2CCC(C(N)=O)CC2)c1C,10,-6%,-1%,4%,0,7
CCOc1ccc(CCN2C(=O)C(=O)N([C@@H](CC(C)C)CN3CCC[C@H]3CN3C(=O)C(=O)NC[C@@H]3Cc3ccc(O)cc3)C[C@@H]2CC(C)C)cc1,0,?,?,nt,-54*,5
O=C(COC(=O)c1ccc(Cl)nc1)Nc1ccc(N2CCOCC2)cc1,-12,-14%,-25%,-5%,-14,5
OC(c1ccc(F)cc1)c1nc(-c2csc3ccccc23)cs1 (stereo not drawn),3,18µM*,26µM*,nt,-19,8
COC(=O)C(C(=O)OC)c1ccccc1NS(=O)(=O)c1c(C)cc(C)cc1C,6,16µM*,21µM*,nt,34,0
O=C(Nc1cccc(-c2ccc3nncn3n2)c1)c1ccco1,?,?,?,4%,23,?
CC(C)(C)OC(=O)NCCCC[C@H](NC(=O)c1nc[nH]c1C(=O)N1CCc2ccccc2C1)C(=O)OC(C)(C)C,0,26µM*,21µM*,7%,?,-5
SMILES,CtBP-E1A blk,DT40 TDP1 CPT,TDP1 cell noCPT,TDP1 block,IL1B secr inh,Six1-Eya2 inh
CC(C)C(=O)Nc1ccc(NC(=O)c2cccc(F)c2)cn1,-5,-12%,?,-2%,-60*,-2
CCC(CC)c1nc2ccccc2c(=O)[nH]1,nt,-3%,-24%,0%,13,-1
COCC1CCN(C(=O)c2cc(COc3ccc4ncccc4c3)on2)CC1,-1,3.7µM*,8.2µM*,2%,33,1
CCOc1ccc(CCNC(=O)c2cccs2)cc1OCC,3,-5%,?,4%,0,-1
CC(C)CC(NC(=O)C(CC(C)C)NC(=O)C(Cc1ccc(OCc2ccccc2)cc1)NC(=O)OC(C)(C)C)C(N)=O (stereo not drawn),6,?,?,4%,-9,76
O=C(CSc1nc2ccsc2c(=O)n1Cc1ccccc1F)NCc1ccccc1,nt,-23%,?,-3%,nt,nt
COC(=O)c1ccccc1S(=O)(=O)Oc1ccc(-c2ccc(C(=O)O)cc2)cc1,-7,3%,-2%,nt,-99*,1
Cc1ccc(NC(=O)Nc2nc3ccccc3s2)cc1NC(=O)Nc1nc2ccccc2s1,nt,?,13µM*,3%,9,1
Cc1cccc(NC(=O)c2nc[nH]c2C(=O)NC[C@H](C)O)c1,2,-20%,?,nt,-28,-10
CCCCCn1c(=O)[nH]c2cc(C(=O)N3CCN(CC)CC3)ccc2c1=O,0,-27%,-23%,7%,15,0
Cc1cccc(N2C(=O)c3cccc4c(N(C)CCO)ccc(c34)C2=O)c1,20,?,18µM*,0%,34,18
CC(C)N(Cc1ccccc1)C(=O)Cn1ncc2c3ccccc3n(Cc3ccccc3)c2c1=O,nt,?,18µM*,3%,nt,nt
O=C(Cc1ccccc1)NNC(=O)Nc1ccc(Cl)c(Cl)c1,2,16µM*,21µM*,-5%,0,-6
COc1ccc(/C=N/NC(=O)c2cc(-c3cccnc3)nc3ccccc23)c(OC)c1,0,?,4.6µM*,3%,27,10
